This excerpt belongs to a sample that is enriched for hits.
KDM4E inh = blocks human JMJD2E demethylase activity; B2RXH2; actives 1.6% (n = 230,000); AID 2147; JMJD2E catalytic domain, FDH-coupled NADH fluorescence (FDH is formaldehyde dehydrogenase); Potency, µM (top dose mostly 57.1 µM), for inactives: at the highest dose activity change, negative = inhibition, actives largely listed as inhibitors; active means well fitted inhibition curve with a large enough effect, not every such curve was filed as active; inconclusive means small, poorly fitted or top-dose-only effect, or another doubt; inactive means no such curve, though single readings can be large or run the other way;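 further: 0% = wells with enzyme and -100% = buffer wells without enzyme; nearly all actives have a fitted effect of over 50% in size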
RECQ1 inh-1 = blocks DNA unwinding by human RECQ1. P46063. RECQ1 DNA unwinding, red fluorescence kinetic read. Potency, µM (series often up to 57.3 µM), for inactives: at the highest dose activity, negative = inhibition, most hits filed as inhibitors. actives 0.54% (n = 240,000);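 further: plate controls were vehicle for no effect and no enzyme for full effect; nearly all actives have a fitted effect of over 30% in size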
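RECQ1T1 50 nM; forked duplex (20 bp + 30-nt ss tails) 200 nM, ATP 2 mM final; pH 8.0, 2 mM MgCl2, 2.5 ug/ml poly(dI-dC); 15 min compound preincubation; discontinuous kinetic read over 2 h at RT.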
APE1 inh = inhibitors of human APE1 endonuclease; P27695; recombinant APE1, TAMRA/BHQ-2 abasic DNA cleavage fluorescence; Potency, µM (doses to about 65.8 µM), for the others: at the top dose activity change, negative = inhibition, usual class: inhibitors; actives 0.35% (n = 350,000);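 further: plate controls were vehicle for no effect and reference inhibitor for full effect; nearly all actives have a fitted effect of over 55% in size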
Target sequence (P27695 whole entry, looked up): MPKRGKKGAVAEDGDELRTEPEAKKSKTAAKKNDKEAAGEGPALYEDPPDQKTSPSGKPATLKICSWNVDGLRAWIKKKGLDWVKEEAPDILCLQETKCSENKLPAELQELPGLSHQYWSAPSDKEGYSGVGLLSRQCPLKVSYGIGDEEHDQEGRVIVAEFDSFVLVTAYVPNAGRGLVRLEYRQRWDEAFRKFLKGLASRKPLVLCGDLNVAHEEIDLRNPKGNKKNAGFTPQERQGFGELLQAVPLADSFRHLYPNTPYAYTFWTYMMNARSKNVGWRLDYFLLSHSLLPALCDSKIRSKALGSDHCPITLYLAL
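APE1 at 0.75 nM preincubated 15 min at room temperature with compound. Reaction then started with 50 nM double-stranded THF-abasic substrate labelled with TAMRA/BHQ-2, and 525/598 nm fluorescence read kinetically. Activity taken as third-minus-first read difference, normalized to DMSO and NSC13755 controls.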
PKM2 act = PKM2 (human) enzyme activation; Potency, µM (highest dose often 57.5 µM), inactives show top-dose activation, usual class: activators; purified PKM2, Kinase-Glo ATP luminescence, activation; response scale: 0% is enzyme alone, no compound; actives 0.34% (n = 260,000); P14618; AID 1631; further: nearly all actives have a fitted effect of over 55% in size
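ATP formation by purified human PK-M2, quantified via coupled luciferase luminescence after 1 h at room temperature with 0.1 mM ADP and 0.5 mM PEP final.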
BLM inh = blocks DNA unwinding by human BLM helicase; recombinant BLM DNA unwinding, fluorescence dequenching; actives 0.2% (n = 350,000); P54132; Potency, µM (top dose mostly 56.1 µM), for the others: at the highest dose activity change, negative = inhibition, usual class: inhibitors;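 further: plate controls were vehicle for no effect and no enzyme for full effect; nearly all actives have a fitted effect of over 35% in size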
RECQ1 inh conf = confirmation of human RECQ1 helicase inhibitors; shares compounds with RECQ1 inh-1; RECQ1 helicase DNA unwinding, fluorescence; Potency, µM (series often up to 229 µM), without a hit: top-dose activity change, negative = inhibition, actives largely listed as inhibitors; actives 28% (n = 610); further: nearly all actives have a fitted effect of over 45% in size
RECQ1 ADP FP = counter-screen for RECQ1 inhibitors: ADP displacement; shares compounds with RECQ1 inh-1; ADP fluorescence polarization displacement counterscreen; Potency, µM (series often up to 228 µM), inactives show at the top dose activity change, negative = inhibition, actives largely listed as inhibitors; actives 27% (n = 530); AID 2711; further: nearly all actives have a fitted effect of over 45% in size
RECQ1 inh-2 = blocks human RECQ1 DNA unwinding; shares compounds with RECQ1 inh-1; recombinant RECQ1 DNA unwinding, red fluorescence; Potency, µM (top dose mostly 119 µM), for inactives: at the highest dose activity, negative = inhibition, actives largely listed as inhibitors; actives 15% (n = 1,100); AID 504841; further: nearly all actives have a fitted effect of over 50% in size
Starred values were filed as active, the others as inactive; [ ] = another dose, or the depositor's remark. Unless noted, the call rests on the fitted dose curve; in most records, active means well fitted curve in the direction sought with a large enough effect; inconclusive means small, poorly fitted or top-dose-only effect, or another doubt; inactive means no such curve, though single readings can be large; an effect the other way counts as inactive or inconclusive. Unless noted, on the % scale 0 is the no-effect control and ±100 the full control effect; potency means the concentration at half of the fitted maximal effect.

Screening O=C(COC(=O)Cc1ccccc1F)Nc1cccc(S(=O)(=O)NC2=NCCCCC2)c1 returned KDM4E inh -1%, RECQ1 inh-1 1µM*, APE1 inh 2%, PKM2 act 1%, BLM inh -2%, RECQ1 inh conf 13%[114 µM], RECQ1 ADP FP 9%[91.9 µM] and RECQ1 inh-2 -4%.
`CC(=O)OCC1OC(C#Cc2ccc(C)cc2C)C=CC1OC(C)=O` (stereo not drawn) gave RECQ1 inh-1 14%[11.5 µM], APE1 inh 3%[12.4 µM] and BLM inh 0%[12.4 µM].
Screening Oc1cccc(/C=N/N(Cc2ccccc2)c2ccccc2)c1 returned KDM4E inh -22%, RECQ1 inh-1 -26%, APE1 inh inconclusive, PKM2 act -2% and BLM inh -16%.
`O=C(CSc1ncnc2sc3c(c12)CCCC3)c1ccco1` gave KDM4E inh inconclusive, RECQ1 inh-1 inconclusive, APE1 inh inconclusive, PKM2 act -1%, BLM inh -20% and RECQ1 inh-2 -23%.
O=C(O)C1Cc2[nH]cnc2C(c2cccc([N+](=O)[O-])c2)N1 (stereo not drawn) was read as KDM4E inh inconclusive, RECQ1 inh-1 -5%, APE1 inh 3%, PKM2 act -8% and BLM inh -6%.
COc1ccc(Cc2c3cc(OC)c(OC)cc3cc[n+]2C)cc1OC was read as KDM4E inh inconclusive, RECQ1 inh-1 16%, APE1 inh 12%, PKM2 act -13% and BLM inh 6%.
For O=C(N/C=C/c1ccco1)NCc1ccccc1 the results were KDM4E inh inconclusive, RECQ1 inh-1 inconclusive, APE1 inh inconclusive, BLM inh -10% and RECQ1 inh-2 -27%.
For Cc1cc(C(=O)COC(=O)CNC(=O)c2ccco2)c(C)n1Cc1ccco1 the results were KDM4E inh -2%, RECQ1 inh-1 inconclusive, APE1 inh inconclusive, PKM2 act 4%, BLM inh -17% and RECQ1 inh-2 -6%.
Screening CCN1CCN(c2cc(C)c3cc(NC(=O)/C=C/c4cccc(Cl)c4)ccc3n2)CC1 returned BLM inh -10%.
Screening O=C(O)C1Nc2c(O)cc(Cl)c([N+](=O)[O-])c2C2C=CCC12 (stereo not drawn) returned KDM4E inh 7.9µM*, RECQ1 inh-1 1.8µM*, APE1 inh 2.5µM*, PKM2 act inconclusive, BLM inh 1.8µM* and RECQ1 inh-2 inconclusive.
N#C/C(=C\c1ccc(C(=O)O)cc1)c1nc2sc3c(c2c(=O)[nH]1)CCCC3 was read as KDM4E inh -21%, RECQ1 inh-1 25µM*, APE1 inh inconclusive, PKM2 act 20%, BLM inh inconclusive and RECQ1 inh-2 inconclusive.
For Cc1cc2nc(C)c(Cl)c(=O)n2[nH]1 the results were KDM4E inh inconclusive, RECQ1 inh-1 inconclusive, APE1 inh -5%, PKM2 act 9%, BLM inh -4% and RECQ1 inh-2 -3%.
CC(=O)[C@@]1(O)CC[C@H]2[C@@H]3C=C(Cl)C4=CC(=O)[C@@H]5C[C@@H]5[C@]4(C)[C@H]3CC[C@@]21C was read as APE1 inh 3%.
For COc1cccc(N=Nc2c(=O)[nH]n3c(=O)c4c([nH]c23)CCC4)c1 the results were KDM4E inh 6%, RECQ1 inh-1 -16%, APE1 inh inconclusive, PKM2 act 1% and BLM inh -22%.
